Measured values published in PubChem BioAssay.
Activity calls are given as the source filed them.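 Rule for the calls, unless noted: active = visually confirmed hit in the image check and inhibition above 20%; inconclusive = visually confirmed hit but inhibition not above 20%; inactive = no visual hit in the image check.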

How the values were obtained:
[1] = inhibitors of TNFa-induced NFkB p65 translocation, primary screen, imaging, HUVEC, MLSMR starter and 10KST1 sets (AID 438;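 active = inhibition above 20% together with a positive visual image hit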;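 note: compound added about 3h40 before a 20 min TNFalpha stimulation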;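 for inhibition: signal is the nuclear over cytoplasmic p65 intensity ratio per well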); settings: HUVEC TNFa-induced p65 nuclear translocation; cell count: measured here: nuclei count (cytotoxicity indicator), at 2.08 µM; inhibition: at 2 µM, stronger effect = higher value, 0% TNFa-plus-vehicle, 100% no-TNFa wells
[2] = reduction of polyQ htt aggregates in cells – imaging, exon1htt(103Q)mCFP cells, high-content imaging, primary screen (AID 483;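 active = visual image review flags a hit and inhibition of aggregation exceeds 20%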;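 note: compound exposure lasted 3 days before fixation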;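 for nuclei count: percent of the per-plate median nuclei count of sample wells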); settings: exon1htt(103Q)mCFP cell line, aggregate imaging, at 2 µM; inhibition of aggregation: stronger effect = higher value; nuclei count: measured here: cell count, toxicity
[3] = endothelial E-selectin expression blockers – imaging, HUVEC, immunofluorescence, MLSMR starter and 10KST1 sets, primary screen (AID 487); settings: HUVEC TNFalpha-induced E-selectin immunofluorescence imaging, at 2 µM; inhibition: stronger effect = higher value; nuclei count: measured here: cell number, toxicity;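 for inhibition: signal is fraction of cell area covered by stained E-selectin grains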;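 for nuclei count: 100% = median nuclei count of all wells on the same plate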
[4] = biological target: Voltage-gated potassium channel subunit beta-2 (Rattus norvegicus) (UniProt P62483); assay: inhibitors of rat Kvbeta2 reductase activity – biochemical, NADPH fluorescence, primary screen (AID 622;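 active = fluorescence slope higher than the sample average by over 3 SD, cut at about -0.22 in these data, passing the limit was not always enough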;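 note: slope of raw intensity against log time taken from 70 to 1610 s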); settings: recombinant KvBeta, 4-cyanobenzaldehyde reduction, at 10 µM, stronger effect = higher value
[5] = biological target: Voltage-gated potassium channel subunit beta-2 (Rattus norvegicus) (UniProt P62483); assay: enhancers of rat Kvbeta2 NADPH turnover – biochemical, NADPH fluorescence, primary screen (AID 623;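 active = NADPH fluorescence slope more negative than the mean of all samples by about 3 SD, 99.7% confidence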;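 note: fluorescence intensity change per second fitted from 20 to 320 s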); settings: Recombinant KvBeta, NADPH fluorescence decrease slope, 10 min; at 10 µM; stronger effect = lower value
[6] = biological target: Alpha-2C adrenergic receptor (Homo sapiens) (UniProt P18825); assay: compounds altering alpha2C-coupled GIRK flux – cell-based, HEK293 alpha2C/GIRK1/2, thallium flux, primary screen (AID 624;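 active = fluorescence slope after compound addition differing from the mean of all screened samples at 99.7% confidence, in either direction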;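 note: slope of fluorescence ratio to pre-addition baseline per second over 15 to 24 s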); settings: thallium flux BTC fluorescence, at 10 µM, actives lie on both sides
[7] = blockers of RIG-like receptor reporter activation – cell-based, Sendai virus stimulus, luciferase, 10K MLSCN set, TLR/RLR signaling modifier project, primary screen (AID 602276;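 active = inhibition at or above 50% at 10 µM; inactive = inhibition below 50%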;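 note: firefly luciferase from ISG56 promoter only with Renilla not read in this screen; 0% = Sendai virus plus DMSO and 100% = medium plus DMSO without virus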); settings: HEK293 RL24 IRF3 luciferase reporter, at 10 µM, stronger effect = higher value
[8] = TLR3 IRF3 reporter activation blockers – cell-based, poly I:C stimulus, luciferase, 10K MLSCN set, primary screen (AID 602277;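 active = inhibition of the reporter signal at or above 50%; inactive = inhibition below 50%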); settings: HEK293-TLR3 RL24 IRF3 luciferase reporter, at 10 µM, stronger effect = higher value

Chain of Alpha-2C adrenergic receptor (Homo sapiens) (P18825 whole entry, looked up): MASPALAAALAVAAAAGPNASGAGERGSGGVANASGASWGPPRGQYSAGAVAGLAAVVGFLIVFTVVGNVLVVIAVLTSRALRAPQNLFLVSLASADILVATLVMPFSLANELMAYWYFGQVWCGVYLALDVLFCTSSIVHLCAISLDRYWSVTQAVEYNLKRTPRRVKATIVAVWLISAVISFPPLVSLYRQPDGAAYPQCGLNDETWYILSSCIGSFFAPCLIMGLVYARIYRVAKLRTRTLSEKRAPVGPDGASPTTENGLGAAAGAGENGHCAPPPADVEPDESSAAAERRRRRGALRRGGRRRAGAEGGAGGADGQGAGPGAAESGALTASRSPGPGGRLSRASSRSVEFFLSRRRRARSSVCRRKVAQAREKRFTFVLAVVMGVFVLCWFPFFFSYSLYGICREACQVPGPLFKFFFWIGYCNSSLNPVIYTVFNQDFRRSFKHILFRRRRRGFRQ
Chain of Voltage-gated potassium channel subunit beta-2 (Rattus norvegicus) (P62483 whole entry, looked up): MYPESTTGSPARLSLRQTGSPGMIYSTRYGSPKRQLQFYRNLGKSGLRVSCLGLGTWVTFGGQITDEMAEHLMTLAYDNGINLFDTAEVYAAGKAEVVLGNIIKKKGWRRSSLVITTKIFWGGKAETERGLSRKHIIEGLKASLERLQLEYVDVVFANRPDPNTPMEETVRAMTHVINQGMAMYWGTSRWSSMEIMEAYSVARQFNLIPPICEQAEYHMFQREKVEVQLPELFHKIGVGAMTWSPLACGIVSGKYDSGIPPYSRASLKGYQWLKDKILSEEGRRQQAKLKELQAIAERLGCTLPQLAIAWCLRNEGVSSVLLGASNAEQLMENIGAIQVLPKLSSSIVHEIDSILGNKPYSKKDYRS

Row | Structure (SMILES) | cell count [1] | inhibition [1] | inhibition of aggregation [2] | nuclei count [2] [%] | inhibition [3] | nuclei count [3] [%] | fluorescence slope [4] | NADPH fluorescence slope [5] | slope [6] | inhibition [7] | inhibition [8]
1 | Cn1cnc(S(=O)(=O)NCc2cccs2)c1 | 417 | 10.8% (inactive) | -26.8% (inactive) | 101 | -43.8% (inactive) | 132 | -0.541 (inactive) | 3.3e-05 (inactive) | 0.00567 (inactive) | -2.25% (inactive) | 6.69% (inactive)
2 | Cc1ccc2oc(-c3ccccc3C(=O)O)cc(=O)c2c1 | 363 | 10.8% (inactive) | 2.4% (inactive) | 107 | -59.4% (inactive) | 125 | -0.627 (inactive) | -1.2e-05 (inactive) | 0.00399 (inactive) | 12.1% (inactive) | 5.36% (inactive)
3 | Cc1ccc2cc3cc(C(=O)NCCN4CCOCC4)oc3nc2c1 | 760 | -5% (inactive) | 3.7% (inactive) | 105 | -36.3% (inactive) | 111 | -0.0588 (inactive) | -2.5e-05 (inactive) | 0.00283 (inactive) | 7.18% (inactive) | 8.18% (inactive)
4 | Cc1cc(C)n(-c2nc3sc4c(c3c3nnc(SCC(N)=O)n23)CC(C)(C)OC4)n1 | 368 | 6.9% (inactive) | -7.7% (inactive) | 88.2 | -4.5% (inactive) | 116 | -0.318 (inactive) | 3.6e-06 (inactive) | 0.00476 (inactive) | 6.12% (inactive) | 10.9% (inactive)
5 | COCCn1c(SCC(=O)Nc2sc(C)c(C)c2C#N)nnc1C(C)C | 593 | -11.7% (inactive) | 25.9% (inactive) | 73 | 18.9% (inactive) | 78.2 | -0.491 (inactive) | -7.2e-05 (inactive) | 0.00431 (inactive) | 11.9% (inactive) | 5.56% (inactive)
6 | COc1cccc(-c2nc3n(n2)C(c2cccs2)C(C(=O)Nc2cccnc2)=C(C)N3)c1 (stereo not drawn) | 735 | -20.1% (inactive) | 30.4% (inactive) | 111 | -65.8% (inactive) | 113 | -0.365 (inactive) | 1.9e-05 (inactive) | 0.00588 (inactive) | 22.3% (inactive) | 32.8% (inactive)
7 | COc1ccc(OC)c(S(=O)(=O)Nc2ccccc2SC)c1 | 623 | -5% (inactive) | 20% (inactive) | 96.7 | 20.9% (inactive) | 85.2 | -0.486 (inactive) | -3.4e-05 (inactive) | 0.00443 (inactive) | 21% (inactive) | 24% (inactive)
8 | COc1ccc(Oc2nc(Oc3ccc(OC)cc3)nc(Oc3ccc(OC)cc3)n2)cc1 | 320 | -5.1% (inactive) | -10.7% (inactive) | 109 | -4.6% (inactive) | 106 | -0.536 (inactive) | -1.9e-06 (inactive) | 0.00755 (inactive) | 3.19% (inactive) | 11.5% (inactive)
9 | Cc1cccc(N2CCN(C(=O)c3cc4ccccc4oc3=O)CC2)c1C | 712 | -2.8% (inactive) | -28.9% (inactive) | 93.7 | -22.9% (inactive) | 117 | -0.565 (inactive) | -2.1e-05 (inactive) | 0.00624 (inactive) | -10.3% (inactive) | -10.8% (inactive)
10 | COCCNC(=O)C(c1ccc(O)cc1)N(Cc1ccco1)C(=O)CCC(=O)Nc1nccs1 (stereo not drawn) | 474 | 6.7% (inactive) | 0.1% (inactive) | 102 | -52.2% (inactive) | 116 | -0.499 (inactive) | 4.7e-06 (inactive) | 0.0061 (inactive) | -12.6% (inactive) | 14.7% (inactive)
11 | O=C(NC1CCN(Cc2ccccc2)CC1)C1CCN(S(=O)(=O)c2cccc3cccnc23)CC1 | 526 | -11.6% (inactive) | 7.8% (inactive) | 83.4 | -4.4% (inactive) | 99.2 | -0.561 (inactive) | 7.4e-08 (inactive) | 0.00666 (inactive) | -12.5% (inactive) | 8.2% (inactive)
12 | CN(C)c1ccnc(NCc2ccccc2)c1C#N | 286 | 2.1% (inactive) | 19% (inactive) | 72.9 | -62% (inactive) | 112 | -0.411 (inactive) | -3.6e-05 (inactive) | 0.00526 (inactive) | -8.5% (inactive) | -26.6% (inactive)
13 | COCCCn1c(SCC(=O)Nc2cccc(C)n2)nnc1-c1ccco1 | 601 | -10.2% (inactive) | 21.7% (inactive) | 85.3 | 73.4% (inactive) | 64.2 | -0.612 (inactive) | -2.9e-05 (inactive) | 0.00331 (inactive) | 18.6% (inactive) | 16.6% (inactive)
14 | CC(=O)Nc1sc2c(c1CN1CCN(c3ccccn3)CC1)CCCC2 | 698 | -14.6% (inactive) | 5.2% (inactive) | 95.6 | 54.3% (active) | 95.3 | -0.517 (inactive) | -3.7e-05 (inactive) | 0.00435 (inactive) | 6.55% (inactive) | 12.4% (inactive)
15 | Cc1cc(C)c(OCC(=O)Nc2ccc3c(c2)OCO3)cc1C | 327 | -0.7% (inactive) | 7.3% (inactive) | 101 | 9.8% (inactive) | 103 | -0.437 (inactive) | 4.6e-05 (inactive) | 0.00669 (inactive) | -6.64% (inactive) | -49.1% (inactive)
16 | Cc1cccc(CCNC(=O)CCc2nc(-c3ccccc3F)no2)c1 | 357 | 2.8% (inactive) | -1.1% (inactive) | 101 | -2.7% (inactive) | 114 | -0.415 (inactive) | -2.4e-05 (inactive) | 0.00305 (inactive) | -0.595% (inactive) | 2.35% (inactive)
17 | Cc1oc(-c2cccc(Cl)c2)nc1CN1CCC(C(=O)N2CCN(c3ccccc3F)CC2)CC1 | 780 | -0.6% (inactive) | -4% (inactive) | 77.7 | -73.6% (inactive) | 108 | -0.552 (inactive) | -2.2e-05 (inactive) | 0.00639 (inactive) | -0.341% (inactive) | -26% (inactive)
18 | COc1ccc(Br)cc1CNC(=O)CCc1nc(-c2ccc(C)cc2)no1 | 517 | -4% (inactive) | -13.7% (inactive) | 98.4 | -2.8% (inactive) | 120 | -0.314 (inactive) | -6.4e-07 (inactive) | 0.00305 (inactive) | 15.2% (inactive) | 28.1% (inactive)
19 | O=C(Nn1c(C2CC2)nc2ccccc2c1=O)c1ccco1 | 579 | -12.1% (inactive) | 9.9% (inactive) | 95.2 | -38.3% (inactive) | 116 | -0.48 (inactive) | 6.6e-05 (inactive) | 0.00689 (inactive) | 9.09% (inactive) | 23.5% (inactive)
20 | CCOC(=O)C(NC(=O)Nc1ccccc1)(OCC)C(F)(F)F (stereo not drawn) | 517 | -2.4% (inactive) | -2.5% (inactive) | 97.9 | 25% (inactive) | 89.1 | -0.639 (inactive) | 1.8e-05 (inactive) | 0.0106 (inactive) | 16.5% (inactive) | 30.2% (inactive)
21 | COc1ccc(-c2nnc(SCCC(=O)O)n2-c2ccccc2)cc1 | 348 | 2.5% (inactive) | -19.5% (inactive) | 107 | -10.9% (inactive) | 124 | -0.644 (inactive) | 1.6e-05 (inactive) | 0.00524 (inactive) | 12.1% (inactive) | 16.4% (inactive)
22 | COC(=O)C1(C#N)C(c2ccccc2)C1(C(=O)OC)C(=O)OC (stereo not drawn) | 450 | 2.6% (inactive) | -8.3% (inactive) | 103 | -21.2% (inactive) | 118 | -0.522 (inactive) | -2.1e-05 (inactive) | 0.00516 (inactive) | 13.2% (inactive) | 26.1% (inactive)
23 | CCOCCCNC(=O)CC1Oc2ccc(C)cc2NC1=O (stereo not drawn) | 595 | -6.2% (inactive) | 8.5% (inactive) | 107 | -6.5% (inactive) | 121 | -0.525 (inactive) | -3.6e-05 (inactive) | 0.00596 (inactive) | 5.01% (inactive) | 19.8% (inactive)
24 | CC(NC(=O)C1CCCN(S(=O)(=O)c2cccs2)C1)c1ccccc1 (stereo not drawn) | 816 | -1.4% (inactive) | -6.6% (inactive) | 106 | -1.1% (inactive) | 112 | -0.583 (inactive) | -4.2e-05 (inactive) | 0.00498 (inactive) | 12.2% (inactive) | 34.2% (inactive)
25 | Cc1c(C(=O)Nc2ccncc2)oc2c1C(=O)CC(C)(C)C2 | 254 | 9.6% (inactive) | 18.9% (inactive) | 85.4 | -44.5% (inactive) | 97.2 | -0.408 (inactive) | -2.8e-05 (inactive) | 0.00527 (inactive) | 7.94% (inactive) | -3.33% (inactive)
26 | Cc1cccc2cc(CN(CC3CCCO3)C(=O)c3cnccn3)c(=O)[nH]c12 (stereo not drawn) | 257 | 18.6% (inactive) | 5.3% (inactive) | 45.1 | -41% (inactive) | 113 | -0.401 (inactive) | -9.9e-06 (inactive) | 0.00355 (inactive) | 8.77% (inactive) | 32.1% (inactive)
27 | CCC(Oc1ccccc1)C(=O)Nc1ccccc1OC (stereo not drawn) | 352 | 9.2% (inactive) | -9.3% (inactive) | 106 | -33.3% (inactive) | 109 | -0.487 (inactive) | -1.9e-05 (inactive) | 0.00497 (inactive) | 0.598% (inactive) | 19.3% (inactive)
28 | COC(=O)c1cc(S(=O)(=O)N2CCC(C)CC2)ccc1F | 552 | -17% (inactive) | -56.8% (inactive) | 112 | -24.3% (inactive) | 104 | -0.452 (inactive) | -0.000117 (inactive) | 0.00608 (inactive) | 15.3% (inactive) | 29.4% (inactive)
